Compound activity deposited in PubChem BioAssay by National Center for Advancing Translational Sciences (NCATS).
NS1 inh – blocks influenza NS1 protein function; Potency, µM (titrated, usually from 46.1 µM), for the others: at the top dose activity, positive = more growth; AID 2326; hit rate 0.4% among 270,000; calls by dose curve; also: potency is read from the fitted curve at half-maximal effect; actives are rising curves; nearly all actives have a fitted effect of over 50% in size
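Read-out: OD600 growth recovery of NS1-expressing budding yeast. Cells grown overnight at 30C in -URA glucose medium, washed, resuspended and diluted 1:100 in 2% galactose assay medium, pH 6.0. Same strain lacking NS1 served as positive control.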
Pf growth 96h – inhibits malaria parasite growth, 96 h; AID 504834; Potency, µM (highest dose often 28.7 µM), for the others: at the highest dose activity change, negative = inhibition, hits mostly inhibitors; hit rate 6.9% among 320,000; P. falciparum luciferase reporter growth, 96 h; also: potency is read from the fitted curve at half-maximal effect; % is scaled to controls: 0 for no effect and ±100 for the full control effect
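Cell-based qHTS: luciferase-tagged P. falciparum in erythrocytes (2% hematocrit, 0.05% parasitemia final) incubated with compounds for 96 hours, 37 C, 5% CO2; luciferase detection reagent then added and luminescence measured.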
Shiga inhibitor – inhibitors of Shiga toxin in Vero cells; Vero cells, Shiga toxin protein synthesis inhibition reporter; inhibition, % at 38.7 µM; hit rate 9.2% among 290,000; AID 2315; in the data active = inhibition mostly above about 28%, no sharp cut-off; inactive = mostly below about 43%; also: 0% is about no effect
Pf growth 48h – P. falciparum growth inhibition at 48 hours (one generation). hit rate 5.9% among 310,000. Potency, µM (top dose mostly 28.7 µM), for the others: top-dose activity change, negative = inhibition, actives largely listed as inhibitors. AID 504832. P. falciparum luciferase growth in erythrocytes, 48 h; also: potency is read from the fitted curve at half-maximal effect; % is scaled to controls: 0 for no effect and ±100 for the full control effect
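Luminescence readout; reporter = integrated firefly luciferase in P. falciparum. RBC culture at 2% hematocrit, 0.1% parasitemia final, 37 C/5% CO2; decreased signal taken as growth inhibition.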
Sm TGR block – inhibitors of Schistosoma mansoni thioredoxin glutathione reductase | purified TGR, DTNB reduction, TNB absorbance 405 nm | hit rate 3% among 360,000 | Potency, µM (series often up to 114 µM), for the others: at the top dose activity change, negative = inhibition, usual class: inhibitors; also: potency is read from the fitted curve at half-maximal effect; % is scaled to controls: 0 for no effect and ±100 for the full control effect; nearly all actives have a fitted effect of over 60% in size
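TGR 20 nM + NADPH 100 uM (dispensed conc.), cpd preinc 15 min RT; start with NADPH (500 uM addition) then DTNB (15 mM addition). Kinetic TNB absorbance, 405 nm filter. Four-parameter Hill fit across titration.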
Cycloheximide cs – affects cycloheximide protein synthesis inhibition readout, counter-screen; hit rate 12% among 300,000; AID 2314; cell reporter, cycloheximide protein synthesis inhibition counterscreen; max response, %; in the data active = max response mostly above about 13%, no sharp cut-off; inactive = mostly below about 14%; also: read at 38.3 µM for the half of the compounds with a filed dose; 0% is about no effect
Numbers without * were called inactive; i = inactive; ? = inconclusive; / = no result shown; [ ] = remark or other dose. Most compounds without a hit are left out; they make up all but 21% or so of the library. Unless noted, calls follow the shape of the dose curve; as a rule, active = well fitted curve in the direction sought with a large enough effect; inconclusive = small, poorly fitted or top-dose-only effect, or another doubt; inactive = no such curve, though single readings can be large; an effect the other way counts as inactive or inconclusive.

SMILES | NS1 inh | Pf growth 96h | Shiga inhibitor | Pf growth 48h | Sm TGR block | Cycloheximide cs
COC(=O)C1C(O)C(C)C(O)C(C)/C=C\C=C(/C)C(=O)Nc2c(C)c(OC(C)=O)c3c(c2O)C(=O)C(C)=C2OCOC(=C23)/C(C)=C/C(C)(O)C(O)C(C)C1O (centres undefined) | 10% | 9.3µM* | -9 | 12µM* | -24% | -6
CC1CC(C)(C)NC(C)c2ccccc21 (centres undefined) | -4% | 11% | -13 | -6% | ? | -6
Cc1ccc2oc(-c3cccc(NC(=O)C4CCCO4)c3)nc2c1 (centres undefined) | -46% | 10µM* | 76* | 225% | 8% | 41*
Cn1ccc(C(=O)Nc2ccc(Br)cc2Br)n1 | 4% | 427% | 167* | i | -4% | 104*
COc1ccc(OC)c2c(C)cc(N3CCCCCC3)nc12 | -33% | ? | -2 | -15% | -30% | -3
COc1ccc(NC(=O)c2sc(SCc3ccccc3)nc2N)cc1 | 13% | -13% | 24 | -11% | 7% | 22*
CCOC(=O)C(=O)NCC(c1cccnc1)N1CCN(c2ccccc2)CC1 (centres undefined) | / | / | / | / | 2% | /
CC(C)(C)c1csc(NC(=O)Cc2ccc(S(=O)(=O)N3CCOCC3)s2)n1 | / | 10µM* | / | ? | -13% | /
CCc1ccc(N2C(=O)CS(=O)(=O)C23C(=O)N(Cc2ccccc2F)c2ccccc23)cc1 (centres undefined) | / | / | / | / | 42% | /
Cc1ccc(C(OCC(O)CN2CCCCC2CO)c2ccccc2)cc1 (centres undefined) | 3% | 1.7µM* | -7 | ? | 10% | -2
CCOC(=O)c1c(C)[nH]c(C2=NNC(=Nc3ccccc3OC)SC2)c1C | ? | ? | 42* | ? | -2% | 49*
Cc1ccc(/C=C/c2nc3ccccc3s2)s1 | -4% | / | 29 | 75% | 4% | 24*
Cc1cccc(-n2c(C)cc(/C=N/n3cnnc3)c2C)c1 | -2% | ? | 13 | 0% | -25% | -2
CCOC(=O)c1cc([N+](=O)[O-])c([N+](=O)[O-])cc1NC(C)=O | -47% | -14% | -24 | 0% | 0.5µM* | -8
Cc1cc(N2CCCC2)ccc1NC(=O)COc1ccccc1 | / | ? | / | 15µM* | 18µM* | /
COc1ccccc1NC(=O)Cn1c(=O)n(CC(=O)NCc2ccccc2Cl)c(=O)c2sccc21 | / | / | / | / | -2% | /
COC(=O)CSc1[nH]c2ccccc2c1[N+](=O)[O-] | -34% | 34% | -4 | -3% | 50µM* | -3
CCOc1ccccc1C(=O)N[C@H](C(=O)Nc1ccc(OC)c(S(=O)(=O)N2CCOCC2)c1)C(C)C | / | ? | -3 | 13µM* | -5% | -1
Cc1cccc(C(=O)Nc2ccccc2C(=O)NCc2ccco2)c1 | -67% | 1% | 15 | 6% | -24% | 11
CCC/C(O)=C1\C(=O)CCCC1=NC(C)C(=O)O (centres undefined) | 4% | 3.7µM* | -11 | ? | 1% | -4
COc1ccc(S(=O)(=O)N(CC(=O)N2CCN(C)CC2)c2ccc(C)cc2)cc1Br | -4% | 2% | 24 | 0% | 4% | -1
COc1cccc(C=Nc2cccc3c(=O)[nH][nH]c(=O)c23)c1O | / | ? | 60* | 2% | -2% | 24*
O=C(O)CC(Cc1ccc(Cl)cc1)C(=O)Nc1ccccc1 (centres undefined) | 6% | 19% | / | 27% | 1% | 2
Cn1c(CCNC(=O)c2cccs2)nnc1SCC(=O)N1CCN(c2ccccc2)CC1 | ? | / | -6 | ? | 36% | -2
CC(=O)C1=C(C)OC(N)=C(C#N)C1c1cc([N+](=O)[O-])ccc1Cl (centres undefined) | 5% | -3% | 9 | -29% | 22µM* | 8
SMILES | NS1 inh | Pf growth 96h | Shiga inhibitor | Pf growth 48h | Sm TGR block | Cycloheximide cs
O=C(O)C1C2C=CC(C2)C1C(=O)NCc1ccco1 (centres undefined) | 3% | -13% | -5 | -7%[5.75 µM] | -32% | -5
CC(C)CC(NC(=O)C1CCCCC1)C(=O)NC(C)c1ccccc1 (centres undefined) | 4% | 30% | -3 | -22% | 10% | 8
O=C(Nc1ccccc1)Nc1ccccc1-n1ccnc1 | 4% | -3% | 17 | -1% | / | 8
Cc1cc(C)c(C(=O)OCc2csc(CC(=O)Nc3ccccc3C)n2)c(C)c1 | -35% | ? | -8 | ? | -22% | -1
COCC(C)Nc1ncnc2c1cnn2-c1ccc(Cl)cc1 (centres undefined) | / | / | 101* | / | 11% | 33*
O=C1CCc2cc(S(=O)(=O)Nc3ccccc3)cc3c2N1CC3 | / | ? | / | ? | -26% | /
COc1cccc(C2CC(c3c(-c4ccccc4)c4cc(Cl)ccc4[nH]c3=O)=NN2S(C)(=O)=O)c1OC (centres undefined) | ? | / | 23 | 7.4µM* | ? | 7
CCOC(=O)c1ccc(NS(=O)(=O)c2ccc3c(c2)CCN3C(=O)CC)cc1 | / | / | / | / | -27% | /
CCOc1ccc2nc(SCC3CC3(Cl)Cl)[nH]c2c1 (centres undefined) | -4% | 209% | 114* | 187% | 15% | 55*
CNS(=O)(=O)c1cccc(C(=O)Nc2cccnc2)c1 | 7% | / | -16 | 1% | 0% | -5
C=CCNC(=O)C1CC(=O)N(c2ccc(OCC(=O)Nc3ccc(C)cc3)cc2)C1 (centres undefined) | 4% | 1%[5.75 µM] | -15 | 1% | -1% | -5
CCS(=O)(=O)c1ccc2oc(Nc3ccc(OC)c(OC)c3)nc2c1 | -2% | -7% | 16 | -7% | -13% | 17
CN(Cc1nc2ccccc2c(=O)[nH]1)C(=O)c1ccc(S(=O)(=O)N2CCCC2)cc1 | / | ? | / | -6% | -6% | /
CCc1cc2c(s1)c1cnn(Cc3ccccc3F)c(=O)c1n2C | / | / | 17 | / | / | 10
CC(=O)N1CCN(c2ccc(NS(=O)(=O)c3ccc(C)cc3)cc2)CC1 | -3% | ? | -10 | -3% | 7% | -8
Cc1cc(C)n(-c2nc3ccccc3c(=O)n2OCc2ccc(F)cc2)n1 | -33% | 8.3µM* | 22 | ? | -9% | 18*
C=C1CCN(C(Cc2ccccc2)C(=O)N2CCOCC2)S(=O)(=O)c2ccccc21 (centres undefined) | / | / | -13 | / | / | -5
c1ccc(-n2c(-c3ccncc3)nnc2-c2cccs2)cc1 | -2% | -6% | -7 | 2% | -25% | -1
Nc1c(C(=O)NCc2ccco2)c2nc3ccccc3nc2n1Cc1ccccc1 | 13% | ? | 3 | ? | 28µM* | 6
CCOC(=O)c1sc(=NC(=O)c2ccc(S(=O)(=O)N(C)c3ccccc3)cc2)n(C)c1C | / | ? | -21 | 6% | 0% | 13
Cc1ccc(NS(=O)(=O)c2ccc3c(c2)N(C)C(=O)CC(=O)N3C)cc1Cl | / | / | / | / | -16% | /
c1ccc(-c2cc(-c3cc(-c4ccccn4)[nH]n3)n[nH]2)nc1 | 0% | / | / | / | / | /
